In this assay the target is Genome polyprotein (Dengue virus type 2 (strain 16681-PDK53)) (UniProt P29991). The assay is described as follows: flavivirus cap methylation enzyme inhibition – biochemical, confirmation dose response, primary screen (AID 588689). The following applies: Dengue-2 NS5 methyltransferase capping enzyme assay, at 25 µM, stronger effect = higher value.
The mark [1] stands for this setting: measured here: pilot screen replicate inhibition.

The values that follow come from PubChem BioAssay AID588689 (Southern Research Specialized Biocontainment Screening …, 2011).

Among all 340,000 compounds or so, about 1,000 (0.29%) were called active. Rule as the data show it: inconclusive = inhibition above about 29% without an active follow-up result; inactive = below that. A selection follows. Potency and affinity values are given separately.

A word on the inhibition: it is the change of the read-out against control, counted positive when it falls. As for `CCCCC(NC(=O)Cc1c(C)c2cc3c(C)c(C)oc3c(C)c2oc1=O)C(=O)O` (stereo not drawn), the inhibition is 1.31% (inactive).

For `Cc1c(CC(=O)N[C@@H](C)C(=O)O)c(=O)oc2c(C)c3occ(-c4ccccc4)c3cc12`, the inhibition is -0.65% (inactive).

As for `CSC[C@H](NC(=O)Cc1c(C)c2cc3c(C)c(C)oc3cc2oc1=O)C(=O)N[C@@H](Cc1ccccc1)C(=O)O`, the inhibition is 1.4% (inactive).

As to `CCCC(NC(=O)Cc1c(C)c2cc3c(C)c(C)oc3c(C)c2oc1=O)C(=O)N[C@@H](Cc1ccccc1)C(=O)O` (stereo partly drawn), the inhibition was 1.45% (inactive).

Regarding `CCCOc1ccc(NC(=O)CC2C(=O)N(CC)C(=S)N2Cc2cccs2)cc1` (stereo not drawn), the inhibition is -2.45% (inactive).

Regarding `C/C(=C\c1cccc(Cl)c1)C(=O)c1c(C)cc(C)[nH]c1=O`, the inhibition is 0.68% (inactive).

With `COc1ccc(S(=O)(=O)N2CCN(c3ccccc3)CC2)cc1`, the inhibition is -2.22% (inactive).

As for `Cc1cccc(N2CCN(c3nc(C)cc(C)c3C#N)CC2C)c1` (stereo not drawn), the inhibition was -4.66% (inactive).

With `COc1cccc(/C=C2\SC(=S)N(c3cccnc3)C2=O)c1OC`, the inhibition was 6.89% (inactive).

As to `CCOc1ccc(/C=C2/SC(=S)N(C(C(=O)O)c3ccccc3)C2=O)cc1OCC` (stereo not drawn), the inhibition is 22.1% (inactive).

As to `COc1ccc(/C=C2\SC(=S)N(C(C(=O)O)c3ccccc3)C2=O)c(OC)c1` (stereo not drawn), the inhibition is -11.9% (inactive).

In the case of `O=C(O)C(c1ccccc1)N1C(=O)/C(=C\c2ccc(-c3ccccc3Cl)o2)SC1=S` (stereo not drawn), the inhibition was 12.4% (inactive).

As to `O=C1/C(=C/c2cccs2)SC(=S)N1c1ccccc1`, the inhibition is -4.85% (inactive).

`COc1cccc(/C=C2\SC(=S)N(N3CCOCC3)C2=O)c1OC`: the inhibition was -5.48% (inactive).

For `COc1ccc(OC)c(/C=C2\SC(=S)N(C(C(=O)O)c3ccccc3)C2=O)c1` (stereo not drawn), the inhibition was -26.1% (inactive).

In the case of `CCOc1ccc(/C=C2\SC(=S)N(C(C(=O)O)c3ccccc3)C2=O)cc1OC` (stereo not drawn), the inhibition was 16.8% (inactive).

On to `CC1(C(=O)N2CCN(c3ccc([N+](=O)[O-])cc3)CC2)CC1(Cl)Cl` (stereo not drawn), for which the inhibition is -2.36% (inactive).

In the case of `CN(CC(=O)Nc1ccc(F)cc1)C(=O)CSc1nccn1C`, the inhibition is 7.2% (inactive).

Regarding `Cn1nc(C(=O)NCc2cccc(Cl)c2)c2c1-c1ccccc1S(=O)(=O)C2`, the inhibition is 5.32% (inactive).

Turning to `COc1cccc(C(=S)N2CCOCC2)c1OS(=O)(=O)c1ccc(Cl)cc1`, the inhibition is 1.61% (inactive).

`CC(C)Cc1ccc(C(C)NC(=O)Cc2ccc(S(=O)(=O)N3CCOCC3)s2)cc1` (stereo not drawn): the inhibition is -1.45% (inactive).

Take `O=C(Nc1ccccc1[N+](=O)[O-])c1cccc(N2C(=O)CCC2=O)c1`: the inhibition is -7.81% (inactive).

On to `O=C(O)c1cnc(-c2ccccc2)nc1C(F)(F)F`, for which the inhibition was -8.19% (inactive).

Consider `COC(=O)Nc1nc(-c2ccccc2)c(C(=O)c2ccccc2)s1`, for which the inhibition was -4.12% (inactive).

For `COc1cccc(-c2ccc3ncnc(NCc4cccc(C)c4)c3c2)c1`, the inhibition was -0.8% (inactive).

Consider `COc1ccc(CNC(=O)/C=C/c2cc3c(cc2Br)OCO3)cc1`, for which the inhibition is -8.34% (inactive).

In the case of `COc1cc(/C=C2\OC(=O)c3c(OC)cccc32)ccc1O`, the inhibition is -20.1% (inactive).

Take `COc1cc(C(=O)O)c2c(c1C)OC(=O)c1c(C)cc(O)c(C=O)c1O2`: the inhibition was 0.72% (inactive).

Take `O=C(O)C1C2CCC(O2)C1C(=O)Nc1ccc(Br)cc1F` (stereo not drawn): the inhibition is -6.36% (inactive).

In the case of `C=CCC[C@@H](Cc1ccc(F)cc1)C(=O)OC[C@@H](Cc1ccccc1)NC(=O)[C@@H](CC=C)CC(=O)N[C@@H](CO)Cc1ccccc1`, the inhibition is -4.81% (inactive).

Take `CC(C)CSC1=NSC2=NC(=O)/C(=C\c3cccs3)C(=N)N12`: the inhibition was 24.3% (inactive).

Consider `N=C1/C(=C/c2cccs2)C(=O)N=C2SN=C(SCc3ccccc3)N12`, for which the inhibition was -11.6% (inactive).

On to `CCCCCCCCCCNC(=O)CCn1[nH]c(=O)c2ccccc2c1=O`, for which the inhibition is -4.1% (inactive).

In the case of `Cc1cccc(C)c1OCCn1nnc2ccccc21`, the inhibition is 1.31% (inactive). Also, the inhibition under setting [1] is -3.03%.

Turning to `COc1cc(/C=C2/C(=O)N(c3cccc(Br)c3)N=C2C)cc(OC)c1O`, the inhibition was -25.2% (inactive).

`COc1cc(/C=C2/C(=O)N(c3ccc(C(=O)O)cc3)N=C2C)cc(OC)c1O`: the inhibition is -28.1% (inactive).

In the case of `COc1cc(/C=C2\C(=O)N(CCC#N)N=C2C)ccc1OCC(=O)Nc1ccccc1`, the inhibition is 27.7% (inactive).

`COc1ccc(/C=C2\N=C(C)N(c3ccc(C(=O)O)cc3)C2=O)cc1OC`: the inhibition was -13.8% (inactive).

On to `Cc1ccccc1NC(=O)Cn1nnc(S(=O)(=O)c2ccc(C(C)(C)C)cc2)c1N`, for which the inhibition is -3.62% (inactive).

Regarding `NC(=O)N/N=C/c1ccc(-c2cccc(C(F)(F)F)c2)o1`, the inhibition was -7.73% (inactive).

For `Fc1cccc(/C=C2\CCCC3=C2NC(=S)NC3c2cccc(F)c2)c1` (stereo not drawn), the inhibition is 3.88% (inactive).

For `Cc1ccc(SC2=C(Sc3ccc(C)cc3)C(=O)c3ccccc3C2=O)cc1`, the inhibition was 22.2% (inactive).

With `COC1=C(Nc2ccc(C)cc2)C(=O)c2ccccc2C1=O`, the inhibition is 1.28% (inactive).

As for `COc1ccc(CN2CC(C(=O)NCCN3CCOCC3)CC2=O)cc1` (stereo not drawn), the inhibition was 0.54% (inactive).

`O=C(CN1C(=O)COc2ccc(Cl)cc21)N1CCc2ccccc21`: the inhibition is -2.43% (inactive).

Consider `Cc1cc(C)n(-c2nc3ccccc3c(=O)n2OCC#N)n1`, for which the inhibition was -1.94% (inactive).

Consider `CC(=O)Oc1ccc(N(C(C)=O)S(=O)(=O)c2ccc(C)cc2)c2ccccc12`, for which the inhibition was -8.55% (inactive).

As to `CC(=O)Oc1ccc(N(C(C)=O)S(=O)(=O)c2ccccc2)c2ccccc12`, the inhibition was 6.04% (inactive).

`O=C(NCCCn1ccnc1)c1ccc(Cl)s1`: the inhibition was -4.6% (inactive).

In the case of `O=S(=O)(Nc1ccc(N=Nc2ccc(O)c3ccccc23)cc1)c1ccccc1`, the inhibition was 6.54% (inactive).

Take `O=S(=O)(O)c1ccc(N=Nc2ccccc2)cc1`: the inhibition was -9.54% (inactive).

`O=C(C[n+]1ccc(C(=O)c2ccccc2)cc1)Nc1ccccc1OC(F)F`: the inhibition is -15.9% (inactive).

As to `O=P(C(=S)Nc1ccccc1Cl)(c1ccccc1)c1ccccc1`, the inhibition was -1.15% (inactive).

Consider `O=C(Nc1ccccc1)c1ccccc1NS(=O)(=O)c1ccc(Cl)s1`, for which the inhibition is 10.3% (inactive).

On to `Cc1ccc(NC(=O)c2ccccc2NS(=O)(=O)c2ccc(Cl)s2)cc1`, for which the inhibition was -0.66% (inactive).

As for `COC(=O)[C@]1(C)N[C@H](CN(C)S(=O)(=O)c2ccc(OC)cc2)[C@@H]2C(=O)N(C)C(=O)[C@@H]21`, the inhibition was -4.63% (inactive). Besides, under setting [1], the inhibition was -0.915%.

Turning to `Cc1ccc(S(=O)(=O)N2CCOCC2)cc1C(=O)NC1CCCC(C)C1C` (stereo not drawn), the inhibition is 1.47% (inactive).

With `CCCC1=C([O-])C2N=CC=CC2=[N+](c2ccccn2)C1=O` (stereo not drawn), the inhibition was -1.93% (inactive).

Turning to `O=C1c2ccccc2C(O)N1c1ccc(Cl)cc1` (stereo not drawn), the inhibition is -2.08% (inactive).

For `COC(=O)C1OC2(OC1C(=O)OC)c1ccccc1-c1ccccc12` (stereo not drawn), the inhibition is -6.04% (inactive).

As to `CC(C)(Oc1ccc(Cl)cc1)C(=O)NC1CCSC1=O` (stereo not drawn), the inhibition is -4.81% (inactive).

As for `CCOC(=O)N1CCC(NC(=S)Nc2ccc3nc(N4CCN(CC)CC4)cc(C)c3c2)CC1`, the inhibition was -6.96% (inactive).

On to `COc1ccc(-c2cc(C(=O)NCCN3CCOCC3)c3ccccc3n2)c(OC)c1`, for which the inhibition was -2.05% (inactive).

`Cc1cccc(N(CC(=O)O)CC(=O)O)c1`: the inhibition is 0.96% (inactive).

For the compound `COc1cccc(C(=O)C(C#N)=C(SC)SC)c1`, the inhibition was 12.4% (inactive).

Regarding `CSC(=CC(=O)c1ccccc1)SC`, the inhibition was -2.05% (inactive).

`Cc1c(C(=O)Nc2cccc([N+](=O)[O-])c2)sc2ncn(CC(=O)N3CCOCC3)c(=O)c12`: the inhibition is -4.39% (inactive).

On to `Cc1nc2ccc(Br)cc2c(-c2ccccc2)c1C(=O)O`, for which the inhibition was 1.96% (inactive).

`Cc1cccc(Nc2nnc(SCC(=O)NC3CCCc4ccccc43)s2)c1C` (stereo not drawn): the inhibition is -1.45% (inactive).

With `CC(=O)Nc1ccc(-c2sc(Nc3cccc4ccccc34)n[n+]2-c2ccccc2)cc1`, the inhibition is -7.03% (inactive).

With `CSc1ccc(-c2sc(Nc3ccccc3)n[n+]2-c2ccccc2)cc1`, the inhibition was -11.6% (inactive).

With `CCOC(=O)c1cnc2c(C)c(Cl)ccc2c1N1CCN(CC)CC1`, the inhibition is -10.3% (inactive).

On to `Cc1[nH]c2ccccc2c1-c1nc2ccccc2[nH]c1=O`, for which the inhibition is -8.14% (inactive).

Take `Cc1[nH]c2ccccc2c1-c1nc2ccccc2[nH]1`: the inhibition was -3.22% (inactive).

In the case of `COc1ccc(S(=O)(=O)NC2CCCC2)cc1C(N)=O`, the inhibition is -1.94% (inactive).

Take `O=c1cc(O)c2ccc(O)cc2o1`: the inhibition was 0% (inactive).

With `[O-][n+]1c2ccccc2[n+]([O-])c2cc(O)ccc21`, the inhibition is 37.8% (inactive).

Consider `COc1ccc(C(=O)OCCNC(=O)c2ccncc2)cc1OC`, for which the inhibition was -5.77% (inactive).

`CCOC(=O)c1ccccc1NC(=O)c1n[nH]c(=O)c2ccccc12`: the inhibition is 0% (inactive).

As to `COc1cccc(N2CCN(C(=O)c3c(C)nn(-c4ccccc4)c3C)CC2)c1`, the inhibition is -1.48% (inactive).

For the compound `COc1ccc(C(=O)NC2CCCc3c2cnn3-c2ccc(C)c(C)c2)c(OC)c1OC` (stereo not drawn), the inhibition was -2.67% (inactive).

As for `O=C1CC(Sc2ncccc2C(=O)O)C(=O)N1` (stereo not drawn), the inhibition was 6.1% (inactive).

As for `CC1=NN(c2ccccc2)C(=O)C1C(=S)SC1CC(=O)NC1=O` (stereo not drawn), the inhibition was 26.3% (inactive).

For `O=C(COC(=O)c1ccc(Br)o1)NC1CCCc2ccccc21` (stereo not drawn), the inhibition is -3.71% (inactive).

With `CC(C)NS(=O)(=O)c1ccc(OCC(=O)NCc2ccco2)cc1`, the inhibition was -2.21% (inactive).

For `Cc1ccc2nc(C)c(C(=O)N/N=C/c3ccccc3[N+](=O)[O-])cc2c1`, the inhibition was -1.3% (inactive).

For `O=c1c2c([N+](=O)[O-])cc([N+](=O)[O-])cc2nc2ccccn12`, the inhibition was 0% (inactive).

Turning to `Cc1nc2ccc([N+](=O)[O-])cc2nc1C`, the inhibition is -4.51% (inactive).

Regarding `O=[N+]([O-])c1cnc2ccccc2c1`, the inhibition was 3.89% (inactive).

As to `COc1cc(Cl)cc(NC(=O)CCN2CCN(C)CC2)c1`, the inhibition is -1.61% (inactive).

For the compound `O=C(NCCc1cccnc1)C1CCC(=O)N(CCc2cccc(F)c2)C1` (stereo not drawn), the inhibition was -9.31% (inactive).
